# G9a block = inhibitors of human histone lysine methyltransferase G9a; Potency, µM (titrated, usually from 102 µM), for the others: at the highest dose activity, negative = inhibition, actives largely listed as inhibitors; G9a H3K9 monomethylation, AlphaScreen, 2 h; AID 504332; Q96KQ7; actives 8.8% (n = 350,000); note: % is set by controls: 0 for no effect and ±100 for the full control effect; nearly all actives have a fitted effect of over 75% in size
#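 Methyltransferase reactions run at room temperature for 2 h (20 nM enzyme, 500 nM biotin-H3K9 peptide, 20 uM SAM) after a 15 min compound preincubation; product detected by AlphaScreen beads and anti-H3K9me1 antibody.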
# HP1b binding inh = HP1-beta chromodomain-methylated histone interaction inhibition. Potency, µM (titrated, usually from 114 µM), without a hit: at the highest dose activity change, negative = inhibition, most hits filed as inhibitors. AID 540317. AlphaScreen HP1-beta / biotin-H3K9me3 peptide binding. actives 0.56% (n = 390,000); note: nearly all actives have a fitted effect of over 70% in size
#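 HP1-beta protein (50 nM final) preincubated 30 min at room temperature with biotinylated H3(1-18)K9me3 peptide (50 nM) in PBS pH 7.4, 0.01% Tween-20, then compound added for 30 min. AlphaScreen streptavidin donor/nickel chelate acceptor beads (10 ug/mL final), 30 min dark, luminescence read.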
# BAZ2B inh = inhibitors of human BAZ2B bromodomain; AlphaScreen BAZ2B-H3K14Ac peptide displacement; Potency, µM (doses to about 114 µM), for the others: top-dose activity change, negative = inhibition, hits mostly inhibitors; actives 4.4% (n = 360,000); AID 504333; note: % is set by controls: 0 for no effect and ±100 for the full control effect; nearly all actives have a fitted effect of over 60% in size
#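 BAZ2B (50 nM) with biotin-H3(5-23)K14Ac peptide (50 nM) in PBS pH 7.4, 0.01% Tween-20, preformed 30 min, then compound 30 min at room temperature; top concentration 110uM. AlphaScreen streptavidin donor/nickel chelate acceptor beads (10 ug/mL final), 20 min dark, signal read.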
# JMJD2A Tudor inh = blocks the human JMJD2A Tudor domain; O75164; AlphaScreen JMJD2A-Tudor / H3K4me3 peptide binding; Potency, µM (top dose mostly 114 µM), for the others: top-dose activity change, negative = inhibition, usual class: inhibitors; actives 4.4% (n = 390,000); AID 504339; note: % is set by controls: 0 for no effect and ±100 for the full control effect; nearly all actives have a fitted effect of over 50% in size
# L3MBTL1 inh = inhibitors of human L3MBTL1; AlphaScreen L3MBTL1–H3K9me1 peptide binding; Potency, µM (series often up to 57.1 µM), for the others: at the highest dose activity, negative = inhibition, actives largely listed as inhibitors; actives 0.66% (n = 230,000); note: % is set by controls: 0 for no effect and ±100 for the full control effect; nearly all actives have a fitted effect of over 60% in size
# Target sequence (Q9Y468 whole entry, looked up): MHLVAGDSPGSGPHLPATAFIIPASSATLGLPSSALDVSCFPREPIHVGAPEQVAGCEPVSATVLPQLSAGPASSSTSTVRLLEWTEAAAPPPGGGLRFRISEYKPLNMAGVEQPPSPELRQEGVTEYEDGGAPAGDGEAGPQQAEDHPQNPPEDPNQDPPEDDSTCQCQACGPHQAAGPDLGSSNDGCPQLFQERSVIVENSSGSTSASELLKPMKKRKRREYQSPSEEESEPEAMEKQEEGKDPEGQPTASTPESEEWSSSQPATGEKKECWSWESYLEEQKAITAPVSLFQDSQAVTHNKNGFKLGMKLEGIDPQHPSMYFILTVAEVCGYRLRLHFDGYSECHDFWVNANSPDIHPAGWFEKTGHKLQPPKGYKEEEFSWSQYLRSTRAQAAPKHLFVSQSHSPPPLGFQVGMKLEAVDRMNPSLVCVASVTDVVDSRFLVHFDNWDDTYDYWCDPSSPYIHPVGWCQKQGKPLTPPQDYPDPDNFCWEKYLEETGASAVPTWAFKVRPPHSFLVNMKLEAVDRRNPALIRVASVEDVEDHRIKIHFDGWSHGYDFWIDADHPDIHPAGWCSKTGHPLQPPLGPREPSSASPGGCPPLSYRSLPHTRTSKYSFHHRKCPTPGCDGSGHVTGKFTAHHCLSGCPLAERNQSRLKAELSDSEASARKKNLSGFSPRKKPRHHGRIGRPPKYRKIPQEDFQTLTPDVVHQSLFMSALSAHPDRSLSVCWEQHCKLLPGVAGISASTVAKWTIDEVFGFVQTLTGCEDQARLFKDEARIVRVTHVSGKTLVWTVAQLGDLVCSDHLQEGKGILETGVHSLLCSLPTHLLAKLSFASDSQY
#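 L3MBTL1 (50 nM) pre-complexed 30 min with biotinylated H3(1-15)K9me1 peptide (75 nM), then compounds added for 30 min at room temperature; AlphaScreen streptavidin donor/nickel chelate acceptor beads (10 ug/mL final) read after 30 min dark incubation.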
# * hit, by the source's call; ? = inconclusive; nt = no result shown; [ ] = dose if it differs, or a comment. Shown are actives, neighbours in structure and some others; about 11% of the full set was active somewhere. Calls come from the whole dose curve; as a rule, active = well fitted inhibition curve with a large enough effect; inconclusive = small, poorly fitted or top-dose-only effect; inactive = no such curve, though single readings can be large or run the other way. Potency is the fitted concentration of half-maximal effect.
SMILES,G9a block,HP1b binding inh,BAZ2B inh,JMJD2A Tudor inh,L3MBTL1 inh
Cc1occc1-c1nnc(SCC(=O)O)n1-c1ccccc1,-4%[59 µM],16%[57 µM],-3%,0%,nt
CCCCSCc1nc2ccccn2c1Br,13µM*,62%,-37%,-8%,-20%
CCCCCc1cc(=O)oc2c(C(CCN(CC)CC)c3ccc(N(C)C)cc3)c(OC)cc(OC)c12 (stereo unspecified),?,?,14µM*,28µM*,nt
Cc1cc(Cl)cc(C)c1OCCCCN1CCOCC1,?,39%,10%,-15%,7%
COc1ccc(OC)c(-n2c(-c3cc(-c4ccco4)[nH]n3)n[nH]c2=S)c1,0%,-6%,-2%,?,-4%
COc1ccc(NC(=O)CN2CCN(S(=O)(=O)c3ccc(Cl)cc3)CC2)cc1Cl,11%[59 µM],18%,2%,-11%,7%
COc1ccc(N(CC(=O)Nc2cc(C)ccc2C)S(=O)(=O)c2ccccc2[N+](=O)[O-])c(OC)c1,nt,-20%,-23%,?,3%
CCN(CC)c1ccc(C2Nc3cccc4cccc(c34)N2)c(O)c1,32µM*,?,11µM*,35µM*,?
N#Cc1c(NCCN)nc(NCc2ccccc2)c2c1CCN(Cc1ccccc1)C2,45µM*,-15%,?,?,-7%
CCC1CCCCN1Cc1nc2c(c(=O)n(C)c(=O)n2C)n1Cc1c(F)cccc1Cl (stereo unspecified),nt,8%,nt,-21%,nt
Cc1nn(C2CCS(=O)(=O)C2)c(C)c1C=O (stereo unspecified),1%,-13%,9%,13µM*,-4%
CC(C)c1nc(SCC(=O)c2ccc(F)cc2)c2ccccc2n1,40µM*,104%,49%,118%,87%
Cc1ccc2sc(N(CCN(C)C)C(=O)c3ccc(S(=O)(=O)N4CC(C)OC(C)C4)cc3)nc2c1C (stereo unspecified),50µM*,-3%,?,?,nt
COc1ccc(NC(=O)c2noc3c2CCCC3)cc1Cl,-13%[59 µM],32%,11%[57.1 µM],-2%,nt
COCCn1c(C)cc(C2=NNC(=NC(C)(C)C)SC2)c1C,?,-9%,-33%,?,-9%
O=S(=O)(c1cccs1)N1CCN(CC(O)COc2cccc(Br)c2)CC1 (stereo unspecified),?,?,79µM*,3.2µM*,nt
CN1CCc2c(sc(/N=C/c3c[nH]c4ccccc34)c2C#N)C1,nt,-35%,?,?,-2%
CC(C)CNC(=O)CSc1nc2scc(-c3ccccc3)c2c(=O)[nH]1,11µM*,18%,-24%,-17%,-1%
CCc1nn(CC(=O)NC(C)CCc2ccccc2)c(=O)c2cc3occc3n12 (stereo unspecified),29%,-2%,-17%,45µM*,nt
CCN1C(=O)S/C(=C/c2c(OCc3ccc(C(=O)O)cc3)ccc3ccccc23)C1=O,50µM*,-4%,?,?,-5%
COc1ccc2c(c1)S(=O)(=O)c1ccccc1N2,14%,27%,-2%,-19%,3%
O=C(OCc1ccccc1)N1CCC2CC1c1cc(-c3ccc(F)cc3)ccc12 (stereo unspecified),nt,96%,nt,37%,nt
CC(C)Oc1ccc(C(=O)N/N=C/c2ccc(-c3ccc(S(=O)(=O)Nc4ncccn4)cc3)o2)cc1,50µM*,-6%,?,?,nt
COc1cc(C=C2C(=O)c3ccccc3C2=O)cc(OC)c1,nt,29%,-15%,-14%,nt
CCCc1cc(C(=O)N/N=C/c2cccn2C)cs1,?,?,45µM*,?,nt
SMILES,G9a block,HP1b binding inh,BAZ2B inh,JMJD2A Tudor inh,L3MBTL1 inh
N#Cc1nc(-c2ccc(F)cc2)oc1N1CCCCC1,13µM*,?,?,?,nt
COc1ccc(NC(=S)NNC(=O)c2nnn(-c3ccccc3)c2C)cc1,11µM*,11%,-32%,-25%,-9%
C#CCOCCOCCOCCNc1nc(N2CCN(C(=O)[C@H](CCCN=C(N)N)n3cc(C(N)[C@@H](C)CC)nn3)CC2)nc(N2CCN(C(=O)[C@H](CC(N)=O)n3cc([C@@H](N)CC(N)=O)nn3)CC2)n1 (stereo partly specified),nt,6%,nt,22µM*,-2%
CCN1C(=O)c2ccccc2S(=O)(=O)c2ccc(C(=O)NCc3ccccc3Cl)cc21,5%[59 µM],43%,-13%,-15%,nt
COc1ccc(N2CCN(C3=CC(=O)N(c4cccc(Cl)c4)C3=O)CC2)cc1,?,?,11µM*,?,0%
Cc1ccc2ncc(C(=O)NC(C)c3ccccc3)c(=O)n2c1 (stereo unspecified),6%[59 µM],15%,-1%,-13%,nt
COc1ccc(-c2ccc(/C=C3/C(=N)N4C(C)=CSC4=NC3=O)o2)c([N+](=O)[O-])c1,7.1µM*,-30%,?,?,-1%
O=C(/C=C/c1ccc(OC(F)F)cc1)Nc1cccc(S(=O)(=O)N2CCOCC2)c1,2%[12.7 µM],20%,-9%,-15%,nt
Nc1ccccc1Nc1ccccc1,nt,?,45µM*,45µM*,-3%
CC(=O)N1c2ccc(S(=O)(=O)NCC3CCC(C(=O)Nc4cccc(F)c4)CC3)cc2CC1C (stereo unspecified),-4%[59 µM],20%,-14%,-15%,nt
O=C(CSc1nnc2c(n1)[nH]c1ccccc12)Nc1cccc(S(=O)(=O)N2CCOCC2)c1,?,25%,-5%,-9%,nt
O=C(CN1C(=O)/C(=C\c2cccc(Br)c2)Oc2ccccc21)NCCCN1CCOCC1,17%[59 µM],58%,-6%,45µM*,nt
CCOC(=O)CNC(=O)CSc1nc(N)cc(N)n1,-2%[59 µM],20%,-1%,-10%,37%[11.4 µM]
CC(C)OCCCN(CC(O)c1ccccc1)CC(O)c1ccccc1 (stereo unspecified),7.9µM*,?,?,5.6µM*,1%
COC(=O)c1ccccc1-c1ccc(/C=C2\C(=O)N(c3ccccc3)N=C2c2ccccc2)o1,7.1µM*,1.4µM*,3.2µM*,?,-4%
CN1/C(=C\C(=O)CSc2nnc(NCc3ccccc3)s2)C(C)(C)c2ccccc21,3.2µM*,6%,?,?,-10%
Cc1ccc(S(=O)(=O)Cc2cc(F)c([N+](=O)[O-])cc2[N+](=O)[O-])cc1,50µM*,19%,56µM*,-33%,nt
Nc1nc(-c2ccc3c(c2)OCCO3)cs1,?,0%,nt,-35%,0%
CCOc1ccc(NC(=O)CC2C(=O)N(c3ccccc3)C(=O)N2C2CCCCC2)cc1 (stereo unspecified),-32%[59 µM],16%,-4%,-25%,nt

# Assay outcomes (PubChem BioAssay)
